Test results taken from PubChem BioAssay AID588405 (Sanford-Burnham Center for Chemical Genomics, 2011).
The whole screen tested about 360,000 compounds, of which about 6,200 (1.7%) were called active.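 Rule for the calls: active = inhibition of at least 50% at 20 µM; inactive = the rest.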 The entries come from a sample that favours actives as a whole.

Test: Peg3 promoter-driven luciferase inhibitors, primary screen, cell-based, HeLa, luciferase luminescence (AID 588405)
Details: HeLa PEG-Prom luciferase reporter, overnight, at 20 µM, hits give high values

| Compound | inhibition |
| --- | --- |
| Nc1nc2cc(Cl)ccc2n1N | -1.93% (inactive) |
| CC1CC(=O)Nc2ccccc2N1S(=O)(=O)c1cccs1 (centres undefined) | 10.5% (inactive) |
| N#CCCN(C(=O)COC(=O)C1CCN(c2ccc(C(F)(F)F)cn2)CC1)c1ccc(F)cc1 | -15.9% (inactive) |
| COc1ccc(OC)c(C(O)c2ncc(-c3cccc(C(F)(F)F)c3)[nH]2)c1 (centres undefined) | 1.51% (inactive) |
| CCc1nc2ccc(C(=O)Nc3ccc(OC)c(OC)c3)cn2c1N(C)C(=O)c1cccc(OC)c1 | -9.49% (inactive) |
| CC1=C(C(=O)N(C(C)C)C(C)C)CC(CC(=O)NCC2CCCCC2)C(=O)N1Cc1ccccc1 (centres undefined) | 11.2% (inactive) |
| O=c1c2sccc2nc(SCc2cc(=O)n3ccccc3n2)n1-c1ccc(Br)cc1 | 40.8% (inactive) |
| CC(=O)N1CCN(S(=O)(=O)c2ccc(C)c([N+](=O)[O-])c2)C1C(C)C (centres undefined) | 9.74% (inactive) |
| CN(C)c1cccc(NC(=O)c2ccc(-c3ccc(F)c(F)c3)c3ccoc23)c1 | -43.1% (inactive) |
| COc1ccc(CNC(=O)C(c2ccc(O)cc2)N(Cc2ccco2)C(=O)c2snc(C(N)=O)c2N)cc1 (centres undefined) | 56.7% (active) |
| O=C(NC(Cc1ccccc1)C(=O)N1CCCC1C(=O)O)c1ccccc1 (centres undefined) | 11.6% (inactive) |
| O=C1N=C2SCCN2/C1=C\c1c(Cl)cccc1Cl | 2.52% (inactive) |
| COc1cc(SC)ccc1C(=O)NNC(=O)C1COc2ccccc2O1 (centres undefined) | -36.6% (inactive) |
| Clc1ccc(-c2cc(C3CCNCC3)[nH]n2)c(Cl)c1 | 58.7% (active) |
| CCC1(C)Cc2c(sc3nnn(CC(=O)Nc4ccc(Cl)cc4)c(=O)c23)CO1 (centres undefined) | 11.2% (inactive) |
| COc1cccc(C(NC(C)=O)c2nc(-c3ccccc3OC)cs2)c1 (centres undefined) | -8.65% (inactive) |
| CN(C)c1ccc(Nc2c3c4c(cccc4n(C)c2=O)C(=O)c2ccccc2-3)cc1 | 54.9% (active) |
| O=[N+]([O-])c1ccccc1/C=C/CN1CCC(O)CC1 | 10.2% (inactive) |
| COc1cc(F)c(C2=CC(=O)CC(C)(C)C2)cc1F | -42.1% (inactive) |
| COc1ccc(-c2csc(C(O)c3cccc(Cl)c3)n2)cn1 (centres undefined) | -7.77% (inactive) |
| COc1cccc2sc(N(CCCN(C)C)C(=O)CCS(=O)(=O)c3ccccc3)nc12 | 96.4% (active) |
| CCN(CC)c1ncnc2c1ncn2[C@H]1CN(Cc2cccs2)C[C@@H](CO)O1 | 5.39% (inactive) |
| COc1cc(C(O)c2nc(-c3cnn(C)c3)cs2)ccc1F (centres undefined) | 9.83% (inactive) |
| CNC[C@H](CC1CCCCC1)NC[C@H](NCCC1CCCC1)[C@H](C)O | 73.8% (active) |
| COc1cc(CCN=Cc2ccccc2O)c([N+](=O)[O-])cc1OC | -5.6% (inactive) |
| CCCCc1nc2ccc(F)cc2cc1C | 6.65% (inactive) |
| CC(=O)Nc1ccc(NC(=O)C(C)OC(=O)c2ccccc2C(=O)c2ccc(Cl)c([N+](=O)[O-])c2)cc1 (centres undefined) | 93.7% (active) |

| Compound | inhibition |
| --- | --- |
| Cc1oc2c(c1C(=O)N1CCOCC1)C(=O)c1ccccc1C2=O | 97.9% (active) |
| Cc1ccc(S(=O)Cc2ccc(C(=O)N3CCN(C4CCCCC4)CC3)o2)cc1 (centres undefined) | 24.1% (inactive) |
| COc1ccc(C(=O)/C=C/c2ccc(-c3ccccc3)cc2)cc1CSCC(=O)O | 98.8% (active) |
| CCCNC(=O)c1cc(C2CCCN(C(=O)c3ccc4c(c3)CCO4)C2)on1 (centres undefined) | 11% (inactive) |
| CC(C)CC(N=C1NC(C)(C)Cc2ccccc21)C(=O)O (centres undefined) | 0.64% (inactive) |
| CCc1nc2c(OCCOc3ccccc3)cccn2c1N(C=O)Cc1ccc(OC)cc1 | 6.15% (inactive) |
| CC1(C(=O)NS(=O)(=O)c2ccccc2)CCN1C(=O)Cc1ccc(-c2ccccc2)cc1 (centres undefined) | -4.22% (inactive) |
| CCC(C)(C)c1ccc(Oc2ccc(NC(=O)COC(=O)C3=COCCO3)cc2)cc1 | 11.8% (inactive) |
| O=[N+]([O-])c1ccc(CN2CC(N3CCC(c4ccccc4)CC3)CS2(=O)=O)cc1 (centres undefined) | 10% (inactive) |
| COC(=O)c1ccccc1N=NNc1ccc([N+](=O)[O-])cc1 | -132% (inactive) |
| COc1ccc(S(=O)(=O)NC(=O)C2(C)CCN2C(=O)COc2ccc(Cl)cc2)cc1 (centres undefined) | 0.32% (inactive) |
| COc1ccc(NC(=O)c2cc(-c3cc(OC)c(OC)c(OC)c3)nc3ccccc23)c(OC)c1 | 50.8% (active) |
| COc1ccc(C2CC(c3ccccc3)=NN2C(=O)CSc2nccc(=O)[nH]2)cc1 (centres undefined) | -109% (inactive) |
| CN1CCN(C(=O)c2ccc(-c3cc4nc(NCc5cccnc5)n(C)c(=O)c4s3)cc2)CC1 | -4.53% (inactive) |
| NC(=O)c1nsc(C(=O)N(CC(=O)NCc2ccc(F)cc2)Cc2ccco2)c1N | 17.3% (inactive) |
| CCCNC(=O)N1CCN(C(=O)NCCC)CC1 | 7.21% (inactive) |
| O=C(NNc1c2ccccc2nc2ccccc12)c1cc2ccccc2cc1O | 74.7% (active) |
| Cc1c(C)n(Cc2ccc(Cl)cc2)c2ccc(C(=O)NCCCN3CCOCC3)cc12 | 47.1% (inactive) |
| C=CCn1c2c(c3ccccc31)CCC2 | 2.5% (inactive) |
| CCOC(=O)C1=CC[C@@H](c2ccccc2)N(S(=O)(=O)c2ccc(C)cc2)[C@H]1c1cccc(OC)c1 | 14.6% (inactive) |
| Cc1csc2ncc(C(=O)N(Cc3ccccc3)c3ccccn3)c(=O)n12 | 81.4% (active) |
| O=C(CNC(=O)Cc1ccccc1)N=Nc1c(O)[nH]c2ccc(Br)cc12 | -7.31% (inactive) |
| COc1ccc(-c2cc(NC=O)c3ncc(-c4cc(OC)c(OC)c(OC)c4)n3c2)c(OC)c1 | 1.14% (inactive) |
| O=C1/C(=C\c2ccc(O)cc2)CCC1CNc1ccc(Cl)cc1 (centres undefined) | 93.8% (active) |
| CCc1ccc(-c2cc3c(=O)n(CC(=O)NCCCN4CCN(Cc5ccccc5)CC4)nc(C)n3n2)cc1 | 105% (active) |
| CCOC(=O)C1=C(CN2CCc3ccccc32)NC(=O)NC1c1cccc([N+](=O)[O-])c1 (centres undefined) | 43.4% (inactive) |
| CC(C)C1CC2=C(C(=O)OC(C)(C)O2)C(c2ccc(F)cc2)O1 (centres undefined) | 4.49% (inactive) |
